Measured values published in PubChem BioAssay.
Active and inactive are the calls of the source.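 The calls were made as follows, unless noted: active = mean inhibition over 43.08%, the solvent-only control mean plus 3 SD; inactive = the rest.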

Key:
[1] = biological target: Nuclear receptor coactivator 3 (Homo sapiens) (UniProt Q9Y6Q9); test: SRC3 coactivator transcriptional activity inhibitors, confirmation, cell-based, luminescence, quadruplicate (AID 588792); settings: HEK293 GAL4-SRC3 luciferase reporter, at 3.6 µM, stronger effect = higher value;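 also: 0% = DMSO treated cells and 100% = gossypol at 36 µM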
Sequence of Nuclear receptor coactivator 3 (Homo sapiens) (Q9Y6Q9 whole entry, looked up, the tested form may be a part): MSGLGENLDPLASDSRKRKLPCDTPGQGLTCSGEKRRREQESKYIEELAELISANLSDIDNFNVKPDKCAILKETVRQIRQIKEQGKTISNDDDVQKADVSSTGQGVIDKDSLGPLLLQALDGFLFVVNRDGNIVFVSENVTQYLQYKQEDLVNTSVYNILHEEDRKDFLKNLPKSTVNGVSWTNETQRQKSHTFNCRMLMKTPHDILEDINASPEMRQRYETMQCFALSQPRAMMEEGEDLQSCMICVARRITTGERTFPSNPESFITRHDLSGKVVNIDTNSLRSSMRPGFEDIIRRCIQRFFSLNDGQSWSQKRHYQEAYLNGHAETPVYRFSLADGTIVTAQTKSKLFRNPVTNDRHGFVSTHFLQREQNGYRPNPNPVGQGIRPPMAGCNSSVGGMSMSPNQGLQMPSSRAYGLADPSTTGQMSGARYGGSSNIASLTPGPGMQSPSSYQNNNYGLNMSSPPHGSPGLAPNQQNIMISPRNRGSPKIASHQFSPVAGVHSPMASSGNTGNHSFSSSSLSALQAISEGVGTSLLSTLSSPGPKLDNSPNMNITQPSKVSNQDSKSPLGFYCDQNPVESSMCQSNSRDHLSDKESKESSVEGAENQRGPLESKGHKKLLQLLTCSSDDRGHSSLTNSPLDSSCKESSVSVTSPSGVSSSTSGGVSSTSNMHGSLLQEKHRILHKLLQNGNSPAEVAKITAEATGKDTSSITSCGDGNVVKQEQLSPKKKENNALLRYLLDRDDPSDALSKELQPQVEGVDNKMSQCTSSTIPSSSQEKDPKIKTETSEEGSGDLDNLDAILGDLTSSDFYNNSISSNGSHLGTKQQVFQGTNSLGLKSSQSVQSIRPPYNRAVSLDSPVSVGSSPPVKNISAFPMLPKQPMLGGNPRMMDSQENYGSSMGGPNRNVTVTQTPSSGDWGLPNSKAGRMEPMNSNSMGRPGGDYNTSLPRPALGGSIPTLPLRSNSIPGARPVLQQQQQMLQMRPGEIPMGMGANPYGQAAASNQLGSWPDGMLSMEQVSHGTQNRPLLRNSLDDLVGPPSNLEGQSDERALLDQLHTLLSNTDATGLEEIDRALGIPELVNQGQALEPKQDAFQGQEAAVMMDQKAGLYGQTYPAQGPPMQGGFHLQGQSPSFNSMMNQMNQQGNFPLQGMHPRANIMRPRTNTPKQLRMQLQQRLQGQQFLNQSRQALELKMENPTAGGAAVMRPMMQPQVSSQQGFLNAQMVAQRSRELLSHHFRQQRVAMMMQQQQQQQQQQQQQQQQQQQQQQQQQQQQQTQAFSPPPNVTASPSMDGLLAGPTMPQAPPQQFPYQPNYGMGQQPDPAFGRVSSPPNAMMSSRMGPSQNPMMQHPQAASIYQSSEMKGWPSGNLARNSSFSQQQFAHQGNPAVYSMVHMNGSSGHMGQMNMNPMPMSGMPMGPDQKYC

[2] = system: transactivating tegument protein VP16 (Human herpesvirus 1), Gal4-VP16 luciferase reporter; test: VP16 transactivation inhibitors, counter-screen for SRC3 inhibitor project, cell-based, luminescence, high throughput (AID 588794; in the data active = inhibition above about 30%); settings: mammalian cells, VP16-driven luciferase reporter luminescence; at 3.6 µM; stronger effect = higher value

| SMILES | inhibition [1] | inhibition [2] |
| --- | --- | --- |
| COc1cc(/C=C/c2cc(C(F)(F)F)[nH]c(=O)n2)cc(OC)c1OC | 16.9% (inactive) | 40.6% (active) |
| COc1ccc(C(=O)NN(C)c2nc(C(F)(F)F)nc3ccccc23)cc1 | 51.1% (active) | 35.3% (active) |
| NC(=O)c1sc2nc3c(c(-c4ccco4)c2c1N)CCCC3 | 59.8% (active) | 32.4% (active) |
| O=C(NC1CCCC1)C(c1ccncc1)N(Cc1ccccc1)C(=O)Cc1cccs1 (configuration not stated) | 2.62% (inactive) | -0.83% (inactive) |
| COc1ccc(C(=O)NCC(=O)OCc2c(Cl)cccc2Cl)cc1OC | -0.66% (inactive) | 1.22% (inactive) |
| CCCCC(O)(CCCC)C(=O)NN(C(=O)OCC)c1ccccc1 | 11.9% (inactive) | 14.8% (inactive) |
| N=c1c(C(=O)NCC2CCCO2)cc2c(=O)n3ccccc3nc2n1Cc1cccnc1 (configuration not stated) | -8.73% (inactive) | -5.19% (inactive) |
| CN(C)S(=O)(=O)c1cccc(-c2nn(-c3ccccc3)cc2/C=C(\C#N)c2nc3ccccc3[nH]2)c1 | 1.73% (inactive) | -4.19% (inactive) |
| CCOC(=O)/C(C#N)=C/c1cc(C)n(-c2ccccc2)c1C | 18.5% (inactive) | 18.2% (inactive) |
| CCN(CC)CCOc1c(Br)ccc2c1sc1nc3n(c(=O)c12)CCC3 | -18.1% (inactive) | 2.47% (inactive) |
| S=c1[nH]nc(C2CCCCC2)n1/N=C/c1ccco1 | -2.38% (inactive) | -11.2% (inactive) |
| CCOC(=O)C1=CCN(S(=O)(=O)c2ccc(C)cc2)C1c1cccc(Cl)c1 (configuration not stated) | 15.1% (inactive) | 6.03% (inactive) |
| COc1ccc(CNC(=O)c2ccc(Cl)c(S(=O)(=O)N3CCOCC3)c2)cc1OC | 12.8% (inactive) | 27.5% (inactive) |
| COc1cc(/C=C2\SC(=S)N(CCC(=O)NC3CCCC3)C2=O)cc(OC)c1OC | -4.46% (inactive) | 9.3% (inactive) |
| CC(=O)N(Cc1ccc(F)cc1)C1=C(NCc2ccccc2)C(=O)c2ccccc2C1=O | 30.9% (inactive) | 31.9% (active) |
| OCCNCCOc1ccc(Cl)c(Cl)c1 | 5.72% (inactive) | 2.08% (inactive) |
| Cc1cc(C(=O)N2CCN(c3ccccn3)CC2)no1 | 4.36% (inactive) | -9.5% (inactive) |
| C[C@H](NC(=O)Nc1ccccc1F)C(=O)O | 5.66% (inactive) | 3.39% (inactive) |
| Cc1ccc(S(=O)(=O)N2CCOCC2)cc1C(=O)Nc1cc(S(=O)(=O)N2CCCCC2)ccc1O | -2.21% (inactive) | -4.27% (inactive) |
| O=C(NCCc1ccccn1)C(F)(F)C(F)(F)C(F)(F)C(F)(F)C(F)(F)C(F)(F)C(F)(F)C(F)F | 9.78% (inactive) | -4.16% (inactive) |
| C=CCc1cccc(/C=N/NC(=O)C[n+]2ccccc2)c1O | 24.3% (inactive) | 12.3% (inactive) |
| C/C(=N\NC(=O)C1COc2ccccc2O1)c1ccccn1 (configuration not stated) | -12.8% (inactive) | 19.6% (inactive) |
| CC(C)(C)OC(=O)NCc1ccc(CNC(=O)c2[nH]cnc2C(=O)NC2CCN(C(=O)OC(C)(C)C)CC2)cc1 | 4.73% (inactive) | -0.72% (inactive) |
| Cc1ccc(C(=O)N(Cc2cccs2)C2CCS(=O)(=O)C2)cc1 (configuration not stated) | -5.57% (inactive) | 0.26% (inactive) |

| SMILES | inhibition [1] | inhibition [2] |
| --- | --- | --- |
| CC1=[N+]([O-])C(C)(C)CC(C)(C)c2ccccc21 | 3.29% (inactive) | 6.25% (inactive) |
| O=C(NCCc1cn2ccccc2n1)c1cc(COc2ccc3ncccc3c2)on1 | -5.01% (inactive) | 18.4% (inactive) |
| CCOc1cc(C(=O)N2CCC(CC3CC(c4ccc(Cl)cc4)=NO3)(C(=O)NCC3CCCCC3)CC2)cc(OCC)c1OCC (configuration not stated) | 6.12% (inactive) | 7.56% (inactive) |
| CCN(CC)C(=O)c1[nH]cnc1C(=O)N[C@@H](CCCCNC(=O)OC(C)(C)C)C(=O)OC(C)(C)C | 3.8% (inactive) | -3.67% (inactive) |
| NC(=S)NN=C(Cc1ccccc1)Cc1ccccc1 | 22.4% (inactive) | 15.6% (inactive) |
| CCCCCCC(=O)NNC(=O)CC(=O)Nc1ccccc1C(=O)O | 4.52% (inactive) | -10.2% (inactive) |
| CCN1CCN(c2cc(C)c3cc(NC(=S)N4CCCC(C)C4)ccc3n2)CC1 (configuration not stated) | 45.3% (active) | 31.4% (active) |
| O=C(NNC(=S)NCc1ccccc1)c1ccc2c(c1)OCO2 | -11.1% (inactive) | -11.7% (inactive) |
| COc1ccc2nc(C)cc(SCC(=O)N/N=C/c3ccc(O)cc3O)c2c1 | 24.1% (inactive) | 18.7% (inactive) |
| Cc1cccc(Nc2nc(-c3c(C)nc4ccccn34)cs2)c1 | 19.1% (inactive) | 24.4% (inactive) |
| COc1ccc(C(=O)Nc2c(-c3cccs3)c(=O)c3ccccc3n2C)cc1 | -10.2% (inactive) | 7.07% (inactive) |
| CCn1c(Cc2ccccc2)nnc1SCC(=O)Nc1ccc(N2CCOCC2)c(Cl)c1 | -0.44% (inactive) | -2.29% (inactive) |
| O=C(c1cc2sccc2n1Cc1ccccc1)N1CCN(c2nc3ccccc3s2)CC1 | 2.32% (inactive) | 35.9% (active) |
| CCn1c(C)nc2cc(C(=O)N/N=C(\C)c3ccc(OC)cc3O)ccc21 | 24.6% (inactive) | 8.7% (inactive) |
| COc1cccc(/C=N/NC(=O)c2ccc(=O)n(C)c2)c1O | 12.1% (inactive) | 9.91% (inactive) |
| COc1cccc(/C=C/C(=O)OCC(=O)N2CCCC2)c1OC | -12.6% (inactive) | -16% (inactive) |
| COc1cc(C(F)(F)F)c(C(=O)N(C)Cc2cc(Cl)cc(Cl)c2)cn1 | -10.3% (inactive) | -2.09% (inactive) |
| CCOc1ccccc1/C=C/c1onc(C)c1S(=O)(=O)N1CCC(C(=O)N(CC)CC)CC1 | 5.63% (inactive) | 3.37% (inactive) |
| NCCCn1c(C(=O)c2cc(Cl)c(N)c(Cl)c2)c2ccc([N+](=O)[O-])cc2[n+]1[O-] | 26.8% (inactive) | 9.54% (inactive) |
| Cc1ccc(CNC(=O)c2ccc3c(=O)c(O)c(-c4ccc(C)cc4)[nH]c3c2)cc1 | 28.5% (inactive) | 8.89% (inactive) |
| O=C1N(c2cccc(Cl)c2)C(c2ccc(Cl)cc2)N2CCCN12 (configuration not stated) | 3.22% (inactive) | -0.24% (inactive) |
| COc1ccc2c(c1)-c1c(ssc1=S)C(C)(C)N2S(=O)(=O)c1ccc(C)cc1 | 2.95% (inactive) | 13.9% (inactive) |
| CN(C)c1cc[n+](CC(=O)Nc2ccc(Oc3ccccc3)cc2)cc1 | 15.7% (inactive) | 20.2% (inactive) |
| Cc1ccc(-c2csc(NC(=O)c3cccc(C)c3)c2C(=O)O)cc1 | -6.27% (inactive) | 0.42% (inactive) |

| SMILES | inhibition [1] | inhibition [2] |
| --- | --- | --- |
| O=C(c1ccc(S(=O)(=O)Cc2cc(F)ccc2F)c([N+](=O)[O-])c1)N1CCCCC1 | -2.8% (inactive) | -0.48% (inactive) |
| C=CCn1c(NCCc2ccccc2)nc2c1c(=O)n(C)c(=O)n2C | 4.32% (inactive) | 28.1% (inactive) |
| Cc1c(Cl)cccc1NC(=O)Nc1ccccc1C(N)=O | 29.1% (inactive) | 27.1% (inactive) |
| CCn1nc(C(=O)OCC(=O)c2ccc3c(c2)OCCO3)c2ccccc2c1=O | -13.9% (inactive) | -5.51% (inactive) |
| COc1ccc(NC(=O)c2ccc(-c3ccccc3)cc2)cc1S(=O)(=O)N1CCOCC1 | 12% (inactive) | 34.6% (active) |
| O=C(NCCCn1ccnc1)C(=O)NCc1ccc(Cl)cc1 | 20.3% (inactive) | -1.8% (inactive) |
| Cc1ccc2occ(/C=N/NC(=O)c3ccccc3Br)c(=O)c2c1 | 40.7% (inactive) | 28.5% (inactive) |
| O=C(c1ccc(Cl)cc1)C(Cn1cncn1)C(Sc1ccccc1)c1ccccc1 (configuration not stated) | 14.8% (inactive) | 20.1% (inactive) |
| Cc1cc(=O)oc2cc(NC(=O)COc3cccc(C(F)(F)F)c3)ccc12 | 7.34% (inactive) | -7.4% (inactive) |
| CCc1[nH]nc2c1C(C1C=CCCC1)C(C#N)=C(N)O2 (configuration not stated) | 24.7% (inactive) | 21.2% (inactive) |
| CCOc1ccc(OCC)c(NC(=O)CN(C)S(=O)(=O)c2cccc3nsnc23)c1 | 1.36% (inactive) | 0.62% (inactive) |
| Cc1ccc(NC(=O)C2c3ccccc3-c3ccccc32)cc1 | 9.64% (inactive) | 6.56% (inactive) |
| Cc1cccc(NC(=O)c2cnn(C)c2)c1C | -2.28% (inactive) | -8.45% (inactive) |
| CC(C)c1nc(Cl)c(C#N)c2c1CCCC2 | 26% (inactive) | 37% (active) |
| N#CCc1ccc(NC(=O)c2ccc(S(=O)(=O)N3CCOCC3)cc2)cc1 | -11.6% (inactive) | -6.42% (inactive) |
| O=C(Nc1ncc(Cc2ccc(C(F)(F)F)cc2)s1)c1ccc(-c2cccc([N+](=O)[O-])c2)o1 | 0.3% (inactive) | 44.4% (active) |
| O=S(=O)(CC(CN1CCCCC1)N1CCCCC1)c1ccc2ccccc2c1 (configuration not stated) | 4.5% (inactive) | 6.94% (inactive) |
| CC1(C)CC2(CC(c3ccccc3F)c3cc(Cl)c(O)cc3O2)NC(=S)N1 (configuration not stated) | 16.6% (inactive) | 6.57% (inactive) |
| O=C(Cn1cnc([N+](=O)[O-])n1)N/N=C/c1cc(Cl)ccc1O | 20.3% (inactive) | 27.4% (inactive) |
| CCSc1nsc(NC(=O)Nc2cccc(F)c2)n1 | 13.2% (inactive) | 15.4% (inactive) |
| O=C(N/N=C/c1ccccc1O)c1ccncc1 | 14.8% (inactive) | 13.7% (inactive) |
| Cc1ccsc1/C=N/NC(=O)CNC(=O)c1ccccc1 | -11.5% (inactive) | -7.26% (inactive) |
| COc1ccccc1C(=O)OCC(=O)c1ccc(CNC(C)=O)s1 | 10.4% (inactive) | -0.94% (inactive) |
